This is part of a sample that, as a whole, favours compounds with a hit. Of some 83,000 tested, about 20% had one in any assay.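 Step 1: grow cells in 96-well plates. Step 2: add test compound at a single concentration. Step 3: incubate 48 h. Step 4: record percent growth.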 Values without a mark were called inactive. Active and inactive are the calls of the source. How the source made its calls: active means growth percent below 10; inactive means the rest.

For the assay, the system named is HL-60(TB) leukemia. Put plainly: NCI-60 one-dose screen, 48 h (100 = growth as untreated, 0 = no growth, -100 = all killed). The note with it: 10 µM unless noted.
As for `O=C(/C=C/c1sc(Cl)nc1Cl)c1ccccc1`, the growth is 42.2%.

Consider `Cc1cc2nc3c4cc([N+](=O)[O-])ccc4n(CCN(C)C)c3nc2cc1C`, for which the growth was -4.06% (active).

As for `Cc1cc(Nc2c3ccccc3nc3ccccc23)ccc1NS(C)(=O)=O`, the growth was 32.2%.

Take `C#Cc1cccc(Nc2nc(C)nc3cc(NC(=O)CCl)ccc23)c1`: the growth was -58% (active).

Consider `CC(C)(C)c1ccc(C(=O)N/N=C/c2ccc(O)cc2O)cc1`, for which the growth was 5.19% (active).

With `CCCCO[C@@H]1C=C2[C@H]3CC(C)(C)C(=O)C[C@]3(C(=O)O[C@@H]3O[C@H](CO[C@@H]4O[C@H](CO)[C@@H](OC5OC(C)C(O)C(O)C5O)[C@H](O)[C@H]4O)[C@@H](O)[C@H](O)[C@H]3O)CC[C@@]2(C)[C@]2(C)CC[C@H]3C(C)(C)C(=O)CC[C@]3(C)[C@@H]12` (stereo partly drawn), the growth is 49.2%.

As to `C=CCc1cc(C)ccc1NC(C(=O)NCC(=O)OC)c1ccccc1` (stereo not drawn), the growth is 103%.

In the case of `CCc1ccc(OC(=O)CCl)cc1`, the growth is 102%.

Regarding `CC(=O)O[C@H]1CC[C@]2(C)[C@H]3CC=C4[C@@H]5[C@H](C)[C@@H](C)CC[C@]5(C(=O)NCCNCCNCCN)CC[C@@]4(C)[C@]3(C)CC[C@H]2C1(C)C`, the growth is 81.6%.

On to `CCc1nc(N)nc(N)c1-c1ccc(Cl)cc1`, for which the growth was 51.3%.

With `Cc1cc2ccccc2c2cc3ccccc3cc12`, the growth was 49.4%.

In the case of `Cc1nc2ccccc2c(C(=O)O)c1O`, the growth was 186%.

Turning to `CN1CCC(=C(c2ccccc2)c2ccccc2)C(c2ccccc2)C1` (stereo not drawn), the growth is 88%.

Values taken from PubChem BioAssay (NCI).
